TDP43 rescue: rescues yeast growth from TDP-43 toxicity; Potency, µM (titrated, usually from 46.1 µM), without a hit: at the highest dose growth rescue (activation), usual class: activators; TDP-43 expressing yeast growth rescue, BacTiter-Glo, 24 h; hit rate 1.8% among 410,000; further: % of control where 0% means no effect; nearly all actives have a fitted effect of over 50% in size
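Growth rescue of TDP-43-toxic yeast measured as ATP luminescence (BacTiter-Glo). Cells grown to mid-log in raffinose, induced in galactose at OD600=0.02, exposed to compound 24 hr at 30 deg C.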
Abeta yeast res: A-beta toxicity reversal in yeast; yeast expressing A-beta42, growth rescue, OD600, 48 h; response scale: 0% DMSO, 100% iron-clioquinol control; Potency, µM (titrated, usually from 46.1 µM), most hits filed as activators; hit rate 0.063% among 410,000; AID 1347071; further: nearly all actives have a fitted effect of over 55% in size
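Yeast A-beta toxicity model in growth medium with pinned compounds, 48 h at 30 C; growth read as absorbance at 600 nm. Normalized to FeCl3/clioquinol equimolar mix (positive) and DMSO (negative).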
FUS suppressor: suppressors of FUS proteinopathy in yeast; S. cerevisiae FUS-expressing, growth rescue, OD600, 24 h; Potency, µM (doses to about 76.6 µM), hits mostly activators; hit rate 0.24% among 390,000; AID 1347120;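 further: plate controls were DMSO vehicle for no effect and reference control for full effect; nearly all actives have a fitted effect of over 55% in size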
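Absorbance at 600 nm, taken 24hr after compound addition, measured rescue of FUS-yeast growth at 30C. Induction used 2% galactose with seeding at OD 0.005. Controls: CP55940 from 92uM final, DMSO only.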
Mito fusion act: mitochondrial division inhibition or fusion activation; S. cerevisiae fusion-defective mutant growth rescue, CellTiterGlo 48 h; Potency, µM (series often up to 46.1 µM), for inactives: top-dose growth rescue (activation), hits mostly activators; hit rate 0.23% among 320,000; further: % of control where 0% means no effect; nearly all actives have a fitted effect of over 45% in size
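Luminescent cell viability in 1536-well qHTS format served as the measure of rescued growth in ts fusion-mutant S. cerevisiae cultured on non-fermentable YPEG for 48 hours at 37C.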
aSyn yeast inh: inhibitors of alpha-synuclein toxicity in yeast; Yeast expressing alpha-synuclein, growth rescue, BacTiter-Glo, 24 h; Potency, µM (titrated, usually from 46.1 µM), inactives show at the highest dose growth rescue (activation), most hits filed as activators; hit rate 0.14% among 370,000; AID 652106; further: % of control where 0% means no effect; nearly all actives have a fitted effect of over 65% in size
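Readout is rescue of growth in alpha-synuclein-expressing yeast, so inhibitors of toxicity appear as activators. Growth after 24 hr at 30 deg C in galactose medium is quantified by luminescence.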
An asterisk follows results filed as active; i = inactive; u = inconclusive; x = no result given; [ ] = another dose, or the depositor's remark. Rows were chosen to be rich in hits. Some 2.2% of all compounds tested hit in one or more screens of this group. The call rests on the fitted dose curve; in most records, active means well fitted curve in the direction sought with a large enough effect; inconclusive means small, poorly fitted or top-dose-only effect, or another doubt; inactive means no such curve, though single readings can be large; an effect the other way counts as inactive or inconclusive. Potency means the concentration at half of the fitted maximal effect.

SMILES	TDP43 rescue	Abeta yeast res	FUS suppressor	Mito fusion act	aSyn yeast inh
Cc1cc(-c2ccc(C)c(S(=O)(=O)NCc3cccs3)c2)on1	23%	i	i	x	x
CC(=O)c1cccc(OCC(=O)Nc2ccccc2N2CCOCC2)c1	22µM*	i	i	9%	0%
CCOc1cc(C(=O)Nc2cccc3cccnc23)cc(OCC)c1OCC	u	i	i	x	x
CC(C)(C)N(Cc1ccccc1)C(=O)COC(=O)C1CC(=O)N(Cc2ccccc2)C1 (stereo not given)	-4%	i	i	x	2%
CCCCn1c(SCC(=O)c2ccc(O)c(O)c2)nc2ccsc2c1=O	20µM*	i	x	-2%	6%
N#Cc1c2n(c3c(=O)n(Cc4ccc(Cl)cc4)cnc13)CCCCC2	20µM*	i[9.22 µM]	i	11%	13%
O=C(NNc1nc2cc3c(cc2s1)OCO3)c1cccc(F)c1	5.6µM*	i	i	-3%	9%
Cc1cc2c(cc1S(=O)(=O)Nc1ccc(C(C)C)cc1)OCCN2C	u	i	i	9%	x
O=C(NCc1ccccc1)c1cc(C2CCCN(S(=O)(=O)c3ccccc3)C2)on1 (stereo not given)	10%	i	i	x	-4%
CC(C)=CCC[C@](C)(O[C@@H]1O[C@H](CO[C@@H]2OC[C@@H](O)[C@H](O)[C@H]2O)[C@@H](O)[C@H](O)[C@H]1O)C1CC[C@]2(C)C1[C@H](O)CC1[C@@]3(C)CC[C@H](O[C@@H]4O[C@H](CO)[C@@H](O)[C@H](O)[C@H]4O)C(C)(C)C3CC[C@]12C (stereo not given in full)	15%	i	16µM*	x	3%
Cc1ccc(-c2ccc(CN3C(C)C(=O)N(Cc4cn(Cc5ccco5)nn4)CCS3(=O)=O)cc2)c(C)c1 (stereo not given)	35µM*	i	u	x	u
O=C(NCCc1csc(-c2ccc(C(F)(F)F)cc2)n1)c1cccs1	22µM*	i	u	29%	-14%
Clc1ccc(CSc2nnc(-c3c[nH]c4ccccc34)o2)cc1	-18%	i	i	4%	-1%
Cc1cc(O)c2c(C)c(CC(=O)N3CCN(C(=O)C4COc5ccccc5O4)CC3)c(=O)oc2c1 (stereo not given)	4%	i	28µM*	4%	1%
O=C(NCc1ccccn1)c1ccc(Cl)c(S(=O)(=O)N2CCOCC2)c1	10%	i	i	0%	0%
COc1ccc(S(=O)(=O)N2CCN(C(=O)c3ccc(C)o3)CC2)cc1	-9%	i	i	4%	0%
C/C(=N\NC(N)=S)C1C2C3CC4C5CC(C42)C1C53 (stereo not given)	14µM*	u	i	3%	1%
CCS(=O)(=O)n1nc(-c2ccc(Cl)cc2)nc1SC	16µM*	i	i	-6%	0%
COc1ccc([C@H]2CC(=O)C=C(c3ccc(Cl)c(C(F)(F)F)c3)C2)cc1OC	16µM*	i	u	4%	0%
CCc1ccccc1NC(=O)CN1CCN(CC(=O)Nc2cc(C)ccc2OC)CC1	0%	i	i	0%	-8%
Cc1cccc(N2CCN(C(=O)CS(=O)(=O)Cc3nc(-c4ccccc4F)oc3C)CC2C)c1 (stereo not given)	19%	i	32µM*	29%	9%
Cn1cnc([N+](=O)[O-])c1Sc1nc(N)nc2c1ncn2C1CC(O)C(CO)O1 (stereo not given)	0%	i	x	x	13%
Cc1ccc(N=Nc2ccc(O)c(/C=N\NC(=O)c3ccc(N)cc3)c2)cc1C	-19%	i	1.1µM*	2%	-1%
CCOC(=O)/C(C#N)=C/c1c(OCC)n(CC)c2ccccc12	13µM*	i	x	21%	9%
Cc1cc(C)cc(NC(=O)CSc2nc(-c3ccccc3)c3cc(F)ccc3n2)c1	-3%	i	i	x	x
SMILES	TDP43 rescue	Abeta yeast res	FUS suppressor	Mito fusion act	aSyn yeast inh
CCCCn1nnnc1C(c1ccccc1)N1CCN(c2c(Cl)cncc2Cl)CC1 (stereo not given)	22µM*	i	i	x	-1%
O=C(COc1ccccc1F)N1CCc2ccccc2C1	u	i	i	-4%	5%
COc1ccc(N(CC(=O)N2CCN(c3ccccc3)CC2)S(=O)(=O)c2ccccc2)cc1	22%	i	i	x	9%
Clc1ccc(Cl)c2sc(N3CCOCC3)nc12	28%	i	i	x	3%
N#Cc1c2n(c3c(=O)n(Cc4ccccc4)cnc13)CCCC2	-6%	i	i	-3%	-2%
COc1ccc(N(C(=O)c2cnccn2)C(C(=O)NC2CCCCC2)c2cc(OC)c(OC)c(OC)c2)cc1 (stereo not given)	-19%	i	i	-3%	-2%
C=CCn1c(O)c(N=NC(=S)Nc2ccccc2F)c2ccccc21	0%	u	i	0%	-5%
CO/N=C(\c1nonc1N)N1CCN(c2ccc(Cl)cc2[N+](=O)[O-])CC1	14µM*	i	i	2%	4%
O=C(Nc1ccsc1C(=O)NC1CC1)c1ccccc1	13µM*	i	i	14%	-11%
COc1ccc([N+](=O)[O-])cc1NC(=O)C(C)OC(=O)Cc1ccc(OC)c(OC)c1 (stereo not given)	u	i	x	x	7%
CCOC(=O)c1cc(C)n(Cc2cccc(OC)c2OC)c1C	20µM*	i	i	-2%	-15%
COC(=O)c1sccc1NC(=O)Nc1ccccc1F	30%	i	i	4%	-18%
Cc1cccc(-c2cc(NC(=O)C(C)(C)C)n(-c3ccccc3)n2)c1	u	i	i	x	x
COc1ccc(-c2nc3ccccc3n2Cc2ccc(C)cc2)cc1	4%	u	i	5%	10%
COc1cccc(N2CCN(C(=O)CCS(=O)(=O)c3ccc4c(c3)CC(=O)N4C)CC2)c1	7%	i	u	x	x
COc1ccccc1N(CC(=O)NC1CCCC1)C(=O)CCC(=O)Nc1ccccn1	-2%	i	i	2%	5%
CCc1cc(Cn2nc(-c3ccccc3)cc2C(=O)NCc2cccs2)on1	1%	i	i	13µM*	2%
CCCOc1ccc2c3c(c(=O)oc2c1OCCC)CCCC3	19%	i	i	-1%	-15%
Oc1c(N=NC(=S)Nc2ccccc2F)c2ccccc2n1Cc1ccccc1Cl	u	i	i	-4%	4%
Cc1cc(-c2csc(Nc3ccccn3)n2)ccc1F	4µM*	u	i	-8%	-25%
COc1ccc(C(O)c2nc(-c3cccc(C(F)(F)F)c3)cs2)cc1 (stereo not given)	22µM*	i	u	x	12%
CC(C)NC(=O)CCCOc1ccc(Cl)cc1Cl	-17%	i	i	-2%	12%
CC(C)(C)S(=O)N1Cc2cc(C(=O)NCc3ccc(Oc4ccccc4)cc3)nc(-c3cccc(-c4cc5ccccc5o4)c3)c2[C@@H]1CCO (stereo not given in full)	22µM*	i	32µM*	x	-32%
